# From PubChem BioAssay
# Results filed as inconclusive are left out. For part of these data: Potency and affinity values are given separately. The source made the active and inactive calls.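 How the source made its calls, unless noted: active means luciferase signal above three times the same-plate solvent-only control wells; inactive means the rest.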
# How the values were obtained:
# [1] = blockers of polyQ-driven CASP3 activation – cell-based (AID 1583); settings: polyglutamine-induced caspase-3 activation, cell assay; stronger effect = higher value;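 tested at 10 µM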
# [2] = yeast 75Q aggregation reduction – 75Q-TubU reporter (AID 1593); settings: Yeast 75Q polyglutamine aggregation reporter
# [3] = restoration of touch response, mutant HTT neurons – whole organism, C. elegans mechanosensory neurons, N-terminal huntingtin (AID 1599); settings: C. elegans polyQ-huntingtin mechanosensory neurons, stronger effect = higher value
# [4] = blockers of cytochrome c efflux from mitochondria – biochemical, purified mitochondria (AID 1603); settings: stronger effect = lower value;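 further: mouse liver mitochondria challenged with calcium chloride; signal normalized to the plate average as 100%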
# [5] = polyglutamine aggregate formation blockers (AID 1604); settings: polyglutamine-induced protein aggregation inhibition assay; stronger effect = higher value; tested at 2.5 µM
# [6] = glutamate transport activators, MN-1 cells, MN-1 cell line (AID 1612); settings: MN-1 motor neuron cells, stronger effect = higher value;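 further: tested at 1 µM final; 0% = mean of DMSO vehicle wells on each plate; positive means more glutamate uptake than control and negative means less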
# [7] = GFP-Q80 aggregate reduction, neuronal-like cells, cell-based, NGF-treated PC12, GFPQ80 (AID 1614); settings: PC12 NGF-treated GFP-polyQ80 inclusion reduction;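 further: lower means fewer inclusions and 0 means no inclusions at all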
# [8] = 75Q-TubH aggregate inhibition, S. cerevisiae, yeast (AID 1616); settings: S. cerevisiae 75Q-TubH polyglutamine aggregation suppression; stronger effect = higher value
# [9] = MELAS cybrid and Rieske KO viability enhancers – cell-based, MELAS cybrids, Rieske KO mouse fibroblasts, CellTiter-Glo, primary screen (AID 1508586;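 active means mean z-score across replicates of 1.96 or higher in either the MELAS or the Rieske mutant cell line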;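 further: z relative to plate mean and SD of compound and empty wells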); settings: low glucose
# [10] = chitosan synthesis blockers in C. neoformans – flow cytometry, Cibacron Brilliant Red staining (AID 1347148; call rule not given here;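 further: compound exposure lasted three days at 37 degrees C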); settings: Cryptococcus neoformans chitosan, stronger effect = lower value; at 10 µM unless noted
# [11] = biological target: ATP-dependent translocase ABCB1 (Homo sapiens) (UniProt P08183); assay: P-glycoprotein substrate transport blockade – cell-based (AID 377; in the data active means fluorescence slope change above about 50%); settings: MDR1-expressing cells, fluorescent substrate accumulation slope; stronger effect = higher value; concentration not given here
# Chain of ATP-dependent translocase ABCB1 (Homo sapiens) (P08183 whole entry, looked up): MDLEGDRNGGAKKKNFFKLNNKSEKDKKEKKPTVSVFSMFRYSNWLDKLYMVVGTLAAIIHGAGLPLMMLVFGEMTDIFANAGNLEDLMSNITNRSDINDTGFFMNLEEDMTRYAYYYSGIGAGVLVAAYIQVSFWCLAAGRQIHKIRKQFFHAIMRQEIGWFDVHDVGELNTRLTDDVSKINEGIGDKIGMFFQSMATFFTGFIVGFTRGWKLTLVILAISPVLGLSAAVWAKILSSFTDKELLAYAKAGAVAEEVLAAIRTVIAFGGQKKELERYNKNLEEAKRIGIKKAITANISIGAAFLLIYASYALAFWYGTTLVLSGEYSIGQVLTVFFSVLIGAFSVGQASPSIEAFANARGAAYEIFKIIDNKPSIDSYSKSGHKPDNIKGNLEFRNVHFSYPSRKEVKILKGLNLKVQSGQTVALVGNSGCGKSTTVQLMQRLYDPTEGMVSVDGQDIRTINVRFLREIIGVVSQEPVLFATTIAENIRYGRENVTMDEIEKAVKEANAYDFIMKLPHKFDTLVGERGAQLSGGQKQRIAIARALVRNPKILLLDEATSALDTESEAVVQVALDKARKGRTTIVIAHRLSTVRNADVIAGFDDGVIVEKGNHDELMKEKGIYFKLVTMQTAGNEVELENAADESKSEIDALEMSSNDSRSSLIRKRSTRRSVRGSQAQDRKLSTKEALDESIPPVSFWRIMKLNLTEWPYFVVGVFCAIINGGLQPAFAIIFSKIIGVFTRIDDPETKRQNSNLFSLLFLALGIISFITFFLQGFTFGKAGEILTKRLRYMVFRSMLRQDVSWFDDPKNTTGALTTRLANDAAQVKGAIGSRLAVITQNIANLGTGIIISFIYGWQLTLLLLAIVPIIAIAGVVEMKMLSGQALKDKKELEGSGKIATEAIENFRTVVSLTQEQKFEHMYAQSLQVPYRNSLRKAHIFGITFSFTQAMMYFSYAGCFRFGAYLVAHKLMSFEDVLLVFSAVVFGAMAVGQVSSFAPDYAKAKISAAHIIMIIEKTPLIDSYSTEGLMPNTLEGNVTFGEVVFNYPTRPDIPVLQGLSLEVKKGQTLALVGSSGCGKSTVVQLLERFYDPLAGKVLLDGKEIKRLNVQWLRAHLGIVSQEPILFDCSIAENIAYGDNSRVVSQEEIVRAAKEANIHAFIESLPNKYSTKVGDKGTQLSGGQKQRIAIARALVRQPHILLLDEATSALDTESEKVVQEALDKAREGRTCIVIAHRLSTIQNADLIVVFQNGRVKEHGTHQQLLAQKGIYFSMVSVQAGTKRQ
# [12] = biological target: NAD(+) hydrolase SARM1 (Homo sapiens) (UniProt Q6SZW1); assay: blocking NAD cleavage by SARM1 SAM-TIR – cell lysate, NAD-Glo luminescence (AID 1508614;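 active means compound whose remaining NAD level is above about 45 nM, limit read from the data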); settings: SAM-TIR HEK293T lysate NADase, at 1 µM, stronger effect = higher value
# Chain of NAD(+) hydrolase SARM1 (Homo sapiens) (Q6SZW1 whole entry, looked up, the tested form may be a part): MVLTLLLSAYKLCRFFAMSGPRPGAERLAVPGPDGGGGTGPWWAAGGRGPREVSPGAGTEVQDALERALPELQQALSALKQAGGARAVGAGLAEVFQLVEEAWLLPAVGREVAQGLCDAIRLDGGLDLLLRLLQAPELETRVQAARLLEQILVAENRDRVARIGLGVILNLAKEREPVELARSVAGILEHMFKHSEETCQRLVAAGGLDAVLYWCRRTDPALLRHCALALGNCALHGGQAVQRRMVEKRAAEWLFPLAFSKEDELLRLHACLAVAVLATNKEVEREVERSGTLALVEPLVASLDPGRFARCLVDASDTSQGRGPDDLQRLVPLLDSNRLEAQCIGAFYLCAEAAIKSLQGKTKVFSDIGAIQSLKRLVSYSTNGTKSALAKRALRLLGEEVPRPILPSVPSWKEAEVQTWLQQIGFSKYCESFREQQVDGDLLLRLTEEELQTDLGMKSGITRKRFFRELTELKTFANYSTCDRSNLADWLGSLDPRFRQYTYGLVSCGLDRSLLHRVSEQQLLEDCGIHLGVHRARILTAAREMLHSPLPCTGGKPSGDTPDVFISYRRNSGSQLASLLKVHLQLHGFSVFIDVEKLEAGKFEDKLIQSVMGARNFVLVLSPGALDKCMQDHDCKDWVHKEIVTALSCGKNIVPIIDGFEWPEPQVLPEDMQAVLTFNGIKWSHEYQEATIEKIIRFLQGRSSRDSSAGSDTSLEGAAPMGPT
# [13] = biological target: Mitogen-activated protein kinase 7 (Homo sapiens) (UniProt Q13164); assay: Gal4-ERK5 driven luciferase induction – cell-based, HTS, primary screen (AID 1508626); settings: HeLa Gal4-ERK5 transactivation, 18 h, at 5 µM, stronger effect = higher value;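 further: luciferase driven by Gal4-ERK5 fusion binding five Gal4 sites before minimal TATA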
# Chain of Mitogen-activated protein kinase 7 (Homo sapiens) (Q13164 whole entry, looked up, the tested form may be a part): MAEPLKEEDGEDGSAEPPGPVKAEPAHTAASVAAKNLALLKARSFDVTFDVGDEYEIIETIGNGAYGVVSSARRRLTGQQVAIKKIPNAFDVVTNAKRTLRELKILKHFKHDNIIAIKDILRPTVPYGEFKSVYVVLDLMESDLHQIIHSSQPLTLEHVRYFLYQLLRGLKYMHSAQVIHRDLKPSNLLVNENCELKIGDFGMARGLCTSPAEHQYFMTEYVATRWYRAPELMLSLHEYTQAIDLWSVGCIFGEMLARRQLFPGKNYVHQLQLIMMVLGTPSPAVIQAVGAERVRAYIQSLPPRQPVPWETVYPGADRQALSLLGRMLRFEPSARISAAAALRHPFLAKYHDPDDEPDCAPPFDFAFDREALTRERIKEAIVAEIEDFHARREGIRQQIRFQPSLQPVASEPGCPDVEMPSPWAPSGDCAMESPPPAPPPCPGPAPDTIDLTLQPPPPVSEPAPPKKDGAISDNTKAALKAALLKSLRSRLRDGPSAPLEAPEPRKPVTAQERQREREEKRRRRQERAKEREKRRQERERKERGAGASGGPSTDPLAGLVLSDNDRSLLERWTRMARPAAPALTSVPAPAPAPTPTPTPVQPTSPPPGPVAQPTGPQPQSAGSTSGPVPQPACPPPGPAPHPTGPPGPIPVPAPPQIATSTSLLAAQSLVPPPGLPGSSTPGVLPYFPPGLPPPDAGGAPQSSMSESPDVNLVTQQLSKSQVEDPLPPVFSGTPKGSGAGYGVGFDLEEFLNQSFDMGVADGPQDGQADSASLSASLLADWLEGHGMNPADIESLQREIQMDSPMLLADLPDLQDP
# [14] = compounds altering viability of human ES cells (AID 493140; call rule not given here;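 further: cells exposed to compounds for four days before counting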); settings: human embryonic stem cell survival screen; stronger effect = higher value
# [15] = P. berghei load reduction in hepatocytes – cell-based, HepG2, luciferase luminescence, HepG2 viability, primary screen (AID 624349; in the data active means parasite load remaining mostly below about 12%, no sharp cut-off; inactive means mostly above about 10%;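 further: 100% = mean of DMSO negative control wells on the same plate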); settings: P. berghei liver stage in HepG2, luciferase luminescence, concentration not given here; parasite load remaining: stronger effect = lower value; viability: measured here: HepG2 viability without parasites
smiles,measurement,setting,value
C=CCC1(CC(C)C)C(=O)NC(=O)NC1=O,inhibition,[1],-3.41%
same,score,[2],0.97
same,rescue above control,[3],1.21
same,cytochrome c release ratio,[4],0.94
same,inhibition of aggregation,[5],7.48%
same,glutamate uptake change,[6],5.4%
same,inclusion score,[7],2
same,aggregation suppression score,[8],1.15
same,z-score,"[9]; MELAS cybrid survival, CellTiter-Glo 48 h, stronger effect = higher value",0.0849 (inactive)
same,z-score,"[9]; Rieske KO mouse fibroblast survival, CellTiter-Glo 72 h",0.0147
CCCCCc1cc(O)c2c(c1)OC(C)(C)[C@H]1CCC(C(=O)O)=CC21 (stereo partly drawn),fold fluorescence,[10],7.25 (inactive)
CC(N)C(O)c1ccccc1 (stereo not drawn),fluorescence slope change,[11],4.9% (inactive)
same,inhibition,[1],-49.8%
same,score,[2],1.3
same,rescue above control,[3],-2.3
same,cytochrome c release ratio,[4],0.86
same,inhibition of aggregation,[5],86.1%
same,glutamate uptake change,[6],4.9%
same,inclusion score,[7],2
same,aggregation suppression score,[8],1.78
same,remaining NAD,[12],10 nM (inactive)
CC(=O)O[C@H]1[C@H]2[C@@H](OC(=O)Cc3ccccc3)[C@@H](C)C[C@]2(OC(C)=O)C(=O)/C(C)=C/[C@@H]2[C@H](CC[C@@]13CO3)C2(C)C,luciferase signal,[13],56 AU (inactive)
CC(=O)O[C@H]1C(=O)[C@@]2(C)[C@H]([C@H](OC(=O)c3ccccc3)[C@]3(O)C[C@H](O)C(C)=C1C3(C)C)[C@]1(OC(C)=O)CO[C@@H]1C[C@@H]2O,luciferase signal,[13],136 AU (inactive)
O=C(NN=Cc1ccc([N+](=O)[O-])o1)c1cc([N+](=O)[O-])cc([N+](=O)[O-])c1O,remaining NAD,[12],10 nM (inactive)
CN(CC[C@H](N)CC(=O)N[C@H]1C=C[C@H](n2ccc(N)nc2=O)O[C@@H]1C(=O)O)C(=N)N,luciferase signal,[13],80 AU (inactive)
COC1=C[C@]23CCCN2CCc2cc4c(cc2[C@@H]3[C@@H]1O)OCO4,luciferase signal,[13],56 AU (inactive)
CC(C)[C@@H]1NC(=O)[C@H](C)OC(=O)[C@@H](C(C)C)NC(=O)[C@@H](C(C)C)OC(=O)[C@H](C(C)C)NC(=O)[C@H](C)OC(=O)[C@@H](C(C)C)NC(=O)[C@@H](C(C)C)OC(=O)[C@H](C(C)C)NC(=O)[C@H](C)OC(=O)[C@@H](C(C)C)NC(=O)[C@@H](C(C)C)OC1=O,luciferase signal,[13],36 AU (inactive)
CC(=O)OC1C[C@@]2(C)[C@H](c3ccoc3)C[C@H]3O[C@]32[C@]2(C)C(=O)C(O)=C3C(C)(C)C(=O)C=C[C@]3(C)C12 (stereo partly drawn),luciferase signal,[13],12 AU (inactive)
CC(=O)OCC1=C(C(=O)O)N2C(=O)[C@@H](NC(=O)CCCC(N)C(=O)O)[C@H]2SC1 (stereo partly drawn),luciferase signal,[13],56 AU (inactive)
CCN1C[C@]2(COC)[C@H](O)C[C@H](OC)[C@]34C1[C@H]([C@H](OC)[C@H]23)[C@]1(OC(C)=O)[C@H]2[C@@H](OC(=O)c3ccccc3)[C@](O)(C[C@H]24)[C@@H](OC)[C@@H]1O,remaining NAD,[12],10 nM (inactive)
same,luciferase signal,[13],16 AU (inactive)
CC(=O)O[C@@H]1[C@H]2CC[C@H]3[C@@](C)(O)[C@@H]4C[C@H](O)C(C)(C)[C@@]4(O)[C@@H](O)C[C@@]13C[C@@]2(C)O,luciferase signal,[13],32 AU (inactive)
CC(=O)OC1CCC2(C)C(CCC3C2CCC2(C)C(C4=CC(=O)OC4)C(OC(C)=O)CC32O)C1 (stereo not drawn),luciferase signal,[13],16 AU (inactive)
C=CCNCCCCCCCCCC (tested in a mixture with another compound),remaining NAD,[12],10 nM (inactive)
O=c1nc(O)n(Cl)c(=O)n1Cl,remaining NAD,[12],10 nM (inactive)
CN[C@@H]1[C@@H](O)[C@@H](O[C@@H]2[C@@H](O)[C@H](O[C@H]3O[C@H]([C@@H](C)O)[C@@H](O)[C@H](O)[C@H]3N)[C@@H](N)C[C@H]2N)OC[C@]1(C)O,luciferase signal,[13],52 AU (inactive)
C[C@]12CCC(=O)C[C@@H]1CC[C@@H]1[C@@H]2CC[C@]2(C)C(=O)CC[C@@H]12,luciferase signal,[13],68 AU (inactive)
COC(=O)C1=CO[C@@H](C)[C@@H]2CN3CC[C@@]4(C(=O)Nc5ccccc54)[C@H]3C[C@H]12,luciferase signal,[13],32 AU (inactive)
OC[C@@H](O)[C@H]1O[C@@H]2O[C@H](C(Cl)(Cl)Cl)O[C@@H]2[C@H]1O,remaining NAD,[12],10 nM (inactive)
C[N+]1([O-])[C@@H]2CC[C@H]1CC(OC(=O)C(CO)c1ccccc1)C2 (stereo partly drawn),fluorescence slope change,[11],74.3% (active)
same,survival,[14],35.2 (inactive)
same,parasite load remaining,[15],113% (inactive)
same,viability,[15],87.7%
same,remaining NAD,[12],10 nM (inactive)
CC[C@]12C=CCN3CC[C@@]4(c5ccc(OC)cc5N(C)[C@H]4[C@@](O)(C(=O)OC)[C@@H]1OC(C)=O)[C@@H]32,luciferase signal,[13],44 AU (inactive)
C[C@@H]1O[C@@H](O[C@H]2CC[C@]3(C=O)[C@H]4CC[C@]5(C)[C@@H](C6=CC(=O)OC6)CC[C@]5(O)[C@@H]4CC[C@]3(O)C2)[C@H](O)[C@H](O)[C@H]1O,luciferase signal,[13],4 AU (inactive)
CN1C2CC(OC(=O)C(CO)c3ccccc3)CC1C(O)C2 (stereo not drawn),remaining NAD,[12],10 nM (inactive)
C[C@@H]1CC[C@@]2(OC1)O[C@H]1[C@@H](O)[C@H]3[C@@H]4CC[C@H]5C[C@@H](O[C@@H]6O[C@H](CO)[C@H](O[C@@H]7O[C@H](CO)[C@@H](O)[C@H](O[C@@H]8OC[C@@H](O)[C@H](O)[C@H]8O)[C@H]7O[C@@H]7O[C@H](CO)[C@H](O)[C@H](O[C@@H]8O[C@H](CO)[C@@H](O)[C@H](O)[C@H]8O)[C@H]7O)[C@H](O)[C@H]6O)[C@H](O)C[C@]5(C)[C@H]4CC[C@]3(C)[C@H]1[C@@H]2C,luciferase signal,[13],48 AU (inactive)
COc1cc2c(cc1OC)[C@@H]1C(=O)c3ccc4c(c3O[C@@H]1CO2)C[C@H](C(C)C)O4,luciferase signal,[13],152 AU (inactive)
NC(=O)C[S@@](=O)C(c1ccccc1)c1ccccc1,remaining NAD,[12],10 nM (inactive)
CCN1C[C@]2(OC(=O)c3ccccc3NC(C)=O)CC[C@H](OC)[C@]34C1[C@H](C[C@H]23)[C@@]1(O)C[C@H](OC)[C@H]2C[C@@H]4[C@]1(O)[C@H]2OC,luciferase signal,[13],84 AU (inactive)
C=C[C@H]1CN2CC[C@H]1C[C@H]2[C@H](OC(=O)OCC)c1ccnc2ccc(OC)cc12,remaining NAD,[12],10 nM (inactive)
same,luciferase signal,[13],28 AU (inactive)
COc1ccc(O)c(C(C)(C)C)c1,remaining NAD,[12],10 nM (inactive)
COc1cc([C@@H]2c3cc4c(cc3[C@@H](O)[C@H]3COC(=O)[C@H]23)OCO4)cc(OC)c1O,luciferase signal,[13],72 AU (inactive)
CC[C@H]1[C@@H]2C[C@H]3[C@@H]4N(C)c5ccccc5[C@]45C[C@@H]([C@H]2[C@H]5O)N3[C@@H]1O,remaining NAD,[12],10 nM (inactive)
same,luciferase signal,[13],116 AU (inactive)
CC[C@@H](C)C(=O)O[C@H]1[C@H](O)[C@H]2[C@@H](CN3C[C@@H](C)CC[C@H]3[C@@]2(C)O)[C@@H]2C[C@]34O[C@]5(O)[C@@H](OC(=O)[C@](C)(O)[C@@H](C)O)CC[C@@]3(C)[C@@H]5[C@@H](OC(C)=O)[C@@H](OC(C)=O)[C@H]4[C@@]21O,luciferase signal,[13],88 AU (inactive)
CC(C)c1cc2c(c(O)c1O)[C@@]1(C(=O)O)CCCC(C)(C)[C@@H]1CC2,luciferase signal,[13],52 AU (inactive)
CN1[C@H]2C[C@H](OC(=O)[C@H](CO)c3ccccc3)C[C@@H]1[C@@H](O)C2,luciferase signal,[13],56 AU (inactive)
CC[C@@H](c1cccc(O)c1)[C@@H](C)CN(C)C,remaining NAD,[12],10 nM (inactive)
CC(=O)[C@H]1CC[C@H]2[C@@H]3CC[C@H]4C[C@H](O)CC[C@]4(C)[C@H]3CC[C@]12C,luciferase signal,[13],24 AU (inactive)
CC(=O)[C@H]1CC[C@H]2[C@@H]3CC[C@@H]4C[C@H](O)CC[C@]4(C)[C@H]3CC[C@]12C,remaining NAD,[12],10 nM (inactive)
